According to PMC5540273 (PLoS ONE, 2017):

test system: LTK; details: concentration: 1 μM,replicates: in singlicate; n = 1
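Further: KINOMEscan kinase panel screen.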

Row | Compound | %Inh [%]
1 | Cn1ccc2ncnc(Oc3ccc(NC(=O)Nc4cc(C(C)(C)C)on4)c(Cl)c3)c21 | 39
2 | CC(=O)Nc1ccc(-c2cc3ncnc(SCC(=O)O)c3s2)cc1 | 0
3 | CN(c1ccccc1CNc1nc(Nc2ccc3c(c2)CC(=O)N3)ncc1C(F)(F)F)S(C)(=O)=O | 81
4 | FC(F)(F)c1cc(Br)cc(Nc2nccc(-c3cnn4ncccc34)n2)c1 [GW810578] | 18
5 | O=C1NCCc2[nH]c(-c3ccncc3)cc21 | 0
6 | O=C(Nc1cccc(C(F)(F)F)c1)c1cccc(Oc2ccc3nccn3n2)c1 | 45
7 | Cc1ccc(CC(=O)N2CCc3cc(-c4cn(C)c5ncnc(N)c45)ccc32)cc1 [GSK2634758] | 24
8 | COC(=O)c1cccc(NC(=O)NC2CCN(c3ccnc(NCc4ccc(F)cc4)n3)CC2)c1 [GSK1379860] | 0
9 | Cn1ccc2ncnc(Oc3ccc(NC(=O)Nc4ccnc(C(F)(F)F)c4)c(Cl)c3)c21 | 100
10 | O=C(NOCC1CC1)c1cc(Br)c(F)c(F)c1Nc1ccc(I)cc1Cl | 0
11 | COc1ccc(Nc2nccc(N3CCC(NC(=O)c4cccc(C#N)c4)C3)n2)cc1 (stereo not shown) [GSK1379730] | 0
12 | COc1cccc(C2=C(Nc3cccc(Cl)c3)C(=O)NC2=O)c1 [SB-341556] | 86
13 | Cc1n[nH]c2cc(Nc3ccnc(Nc4cccc(CN5CCOCC5)c4)n3)ccc12 [GW682569] | 1
